Data as given in PubChem BioAssay AID1159580 (chemical genetic matrix, 2015).
Hit rate of the full screen: of about 5,500 compounds, about 2,000 (36%) were called active. About 18% were inconclusive and are not listed. Rule as the data show it: active = normalized growth mostly below about 0.91 (no sharp cut-off); inconclusive = no clear call, values can overlap the other calls; inactive = mostly above about 0.92. Some of the results follow.

Test: chemical genetic growth profiling, strain panel (AID 1159580);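 also: tested at 20 µM; growth read once vehicle control cultures reached saturation at 30 °C; 1 = growth at the plate median or of vehicle wells; lower values mean less growth of the strain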
Details: S. cerevisiae deletion strains, growth OD
[1] = locus YAR019C, strain CDC15, stronger effect = lower value
[2] = locus YBL105C, strain PKC1, stronger effect = lower value
[3] = locus YBR135W, strain CKS1, stronger effect = lower value
[4] = locus YBR136W, strain MEC1, stronger effect = lower value
[5] = locus YBR160W, strain CDC28, stronger effect = lower value
[6] = locus YDL017W, strain CDC7, stronger effect = lower value
[7] = locus YDL028C, strain MPS1, stronger effect = lower value
[8] = locus YDL101C, strain DUN1, stronger effect = lower value
[9] = locus YDL108W, strain KIN28, stronger effect = lower value
[10] = locus YDL132W, strain cdc53, stronger effect = lower value
[11] = locus YDL214C, strain PRR2, stronger effect = lower value
[12] = locus YDR052C, strain DBF4, stronger effect = lower value
[13] = locus YDR054C, strain cdc34, stronger effect = lower value
[14] = locus YDR226W, strain ADK1, stronger effect = lower value
[15] = locus YDR477W, strain SNF1, stronger effect = lower value
[16] = locus YER123W, strain YCK3, stronger effect = lower value
[17] = locus YER133W, strain GLC7, stronger effect = lower value
[18] = locus YFL009W, strain cdc4, stronger effect = lower value
[19] = locus YFL029C, strain CAK1, stronger effect = lower value
[20] = locus YFR003C, strain YPI1, stronger effect = lower value
[21] = locus YFR019W, strain FAB1, stronger effect = lower value
[22] = locus YFR028C, strain CDC14, stronger effect = lower value
[23] = locus YGR040W, strain KSS1, stronger effect = lower value
[24] = locus YGR052W, strain FMP48, stronger effect = lower value
[25] = locus YGR092W, strain DBF2, stronger effect = lower value
[26] = locus YHR030C, strain SLT2, stronger effect = lower value
[27] = locus YHR079C, strain IRE1, stronger effect = lower value
[28] = locus YHR082C, strain KSP1, stronger effect = lower value
[29] = locus YHR205W, strain SCH9, stronger effect = lower value
[30] = locus YIL147C, strain SLN1, stronger effect = lower value
[31] = locus YJL095W, strain BCK1, stronger effect = lower value
[32] = locus YJL128C, strain PBS2, stronger effect = lower value
[33] = locus YJL157C, strain FAR1, stronger effect = lower value
[34] = locus YJR016C, strain ILV3, stronger effect = lower value
[35] = locus YJR066W, strain TOR1 (second series), stronger effect = lower value
[36] = locus YJR066W, strain TOR1, stronger effect = lower value
[37] = locus YKL048C, strain ELM1, stronger effect = lower value
[38] = locus YKL067W, strain YNK1, stronger effect = lower value
[39] = locus YKL101W, strain HSL1, stronger effect = lower value
[40] = locus YKL193C, strain SDS22, stronger effect = lower value
[41] = locus YKL203C, strain TOR2, stronger effect = lower value
[42] = locus YLR113W, strain HOG1, stronger effect = lower value
[43] = locus YLR133W, strain CKI1, stronger effect = lower value
[44] = locus YLR403W, strain SFP1, stronger effect = lower value
[45] = locus YML070W, strain DAK1, stronger effect = lower value
[46] = locus YMR001C, strain CDC5, stronger effect = lower value
[47] = locus YMR205C, strain PFK2 (second series), stronger effect = lower value
[48] = locus YMR277W, strain FCP1, stronger effect = lower value
[49] = locus YNL006W, strain LST8, stronger effect = lower value
[50] = locus YNL020C, strain ARK1, stronger effect = lower value
[51] = locus YNL161W, strain CBK1, stronger effect = lower value
[52] = locus YNL183C, strain NPR1, stronger effect = lower value
[53] = locus YNL207W, strain RIO2, stronger effect = lower value
[54] = locus YNL222W, strain SSU72, stronger effect = lower value
[55] = locus YNL307C, strain MCK1 (second series), stronger effect = lower value
[56] = locus YOL078W, strain AVO1, stronger effect = lower value
[57] = locus YOL136C, strain PFK27, stronger effect = lower value
[58] = locus YOR061W, strain CKA2, stronger effect = lower value
[59] = locus YOR119C, strain RIO1, stronger effect = lower value
[60] = locus YOR231W, strain MKK1, stronger effect = lower value
[61] = locus YOR329C, strain SCD5, stronger effect = lower value
[62] = locus YPL031C, strain PHO85, stronger effect = lower value
[63] = locus YPL153C, strain RAD53, stronger effect = lower value
[64] = locus YPL204W, strain HRR25, stronger effect = lower value
[65] = locus YPL209C, strain IPL1, stronger effect = lower value
[66] = locus YPL256C, strain CLN2, stronger effect = lower value
[67] = locus YPR025C, strain CCL1, stronger effect = lower value
[68] = locus YPR106W, strain ISR1, stronger effect = lower value
[69] = locus YPR111W, strain DBF20, stronger effect = lower value
[70] = strain NNK1, stronger effect = lower value
[71] = strain TSCII, stronger effect = lower value

Measured: normalized growth

O=C1Nc2ccccc2/C1=C\c1c(Cl)cccc1Cl
inactive: [1] 0.966 | [2] 0.963 | [3] 0.973 | [4] 0.974 | [5] 0.972 | [6] 0.969 | [7] 0.975 | [8] 0.964 | [9] 0.974 | [10] 0.965 | [11] 0.951 | [12] 0.975 | [13] 0.958 | [14] 0.963 | [15] 0.939 | [16] 0.945 | [17] 0.945 | [18] 0.96 | [19] 0.961 | [20] 0.969 | [21] 0.976 | [22] 0.973 | [23] 0.945 | [24] 0.981 | [25] 0.909 | [26] 0.985 | [27] 0.901 | [28] 1.03 | [29] 0.918 | [30] 0.971 | [31] 0.894 | [32] 0.915 | [33] 0.946 | [34] 0.974 | [35] 0.95 | [36] 1.04 | [37] 0.944 | [38] 0.963 | [39] 0.938 | [40] 0.968 | [41] 1.01 | [43] 0.962 | [44] 0.928 | [45] 0.954 | [46] 0.968 | [47] 0.956 | [48] 0.965 | [49] 0.969 | [50] 0.941 | [51] 0.968 | [52] 0.989 | [53] 0.96 | [54] 0.967 | [55] 0.953 | [56] 0.963 | [57] 0.959 | [58] 0.959 | [59] 1.02 | [60] 0.953 | [61] 0.969 | [62] 0.939 | [63] 0.935 | [64] 0.926 | [65] 0.969 | [66] 0.905 | [67] 0.972 | [68] 0.954 | [69] 0.952 | [70] 0.946 | [71] 0.964
active: [42] 0.845

Cc1ccc(C)n1-c1ccc(/C=C2/C(=O)Nc3ccccc32)cc1
inactive: [1] 0.957 | [2] 0.973 | [3] 0.975 | [4] 0.972 | [5] 0.962 | [6] 0.971 | [7] 0.964 | [8] 0.979 | [9] 0.968 | [10] 0.974 | [11] 0.91 | [12] 0.986 | [13] 0.983 | [14] 0.968 | [15] 0.931 | [16] 0.903 | [17] 0.932 | [18] 0.947 | [19] 0.957 | [20] 0.981 | [21] 0.948 | [22] 0.976 | [23] 0.945 | [24] 0.925 | [25] 0.839 | [27] 0.832 | [28] 0.907 | [29] 0.857 | [30] 0.97 | [31] 0.878 | [32] 0.973 | [33] 0.923 | [34] 0.972 | [35] 0.912 | [36] 0.794 | [37] 0.963 | [38] 0.887 | [39] 0.939 | [40] 0.979 | [41] 1.02 | [43] 0.926 | [44] 0.925 | [45] 0.916 | [46] 0.97 | [47] 0.932 | [48] 0.957 | [49] 0.976 | [50] 0.936 | [51] 0.975 | [52] 0.936 | [53] 0.974 | [54] 0.978 | [55] 0.947 | [56] 0.972 | [57] 0.9 | [58] 0.932 | [59] 0.942 | [60] 0.863 | [61] 0.977 | [62] 0.931 | [63] 0.92 | [64] 0.935 | [65] 0.977 | [67] 0.971 | [68] 0.968 | [69] 0.958 | [70] 0.959 | [71] 0.967
active: [26] 0.662 | [42] 0.837 | [66] 0.855
